Results on eight compounds are retold here after PubChem BioAssay (NCI).

Compounds without any hit were thinned out: in the full panel of roughly 83,000, 20% have a hit.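 Interpretation: 100, growth as untreated; towards 0, rising growth inhibition; 0, no net growth; 0 to -100, cell death. Compounds scoring below 10 were considered active.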 A number with no mark means an inactive call. Calls of active or inactive are those of the source.

Among the test systems are NCI-H23 lung; NCI-H226 lung; NCI-H322M lung; HOP-62 NSCLC; NCI-H460 lung; 786-0 renal; DU-145 prostate; MDA-MB-231 breast; SF-268 CNS; SNB-19 CNS; UACC-62 melanoma; SK-MEL-28 melanoma; SN12C renal; UO-31 renal; OVCAR-5 ovarian; OVCAR-3 ovarian; NCI/ADR-RES ovarian; MDA-MB-435 melanoma; MCF7 breast; KM12 colon.
Assay in all cases: NCI-60 one-dose screen, 48 h (100 = growth as untreated, 0 = no growth, -100 = all killed)
Holding throughout (details): 10 µM unless noted

Regarding `O=c1[nH]c2cc(Cl)ccc2n1C1CCN(CCCC(c2ccc(F)cc2)c2ccc(F)cc2)CC1`, the growth is 59.7% in the assay with NCI-H23 lung; 126% in the assay with NCI-H226 lung; 78.1% in the assay on NCI-H322M lung; 67.2% in the assay on HOP-62 NSCLC; -49.2% (active) with NCI-H460 lung; 11.5% in the assay with 786-0 renal. Also, the growth with DU-145 prostate is -0.502% (active); with MDA-MB-231 breast it was 29.2%; in the assay with SF-268 CNS, 24.8%; in the assay with SNB-19 CNS, 73.8%; in the assay on UACC-62 melanoma, 39.7%; in the assay with SK-MEL-28 melanoma, -90.8% (active). In addition, the growth in the assay with SN12C renal is 20.1%; in the assay with UO-31 renal it was -48.3% (active); in the assay on OVCAR-5 ovarian, 76.3%; in the assay with OVCAR-3 ovarian, -99.6% (active); in the assay with NCI/ADR-RES ovarian, 51.9%; with MDA-MB-435 melanoma, 18.2%. The growth is -32.4% (active) in the assay with MCF7 breast and -94.6% (active) in the assay on KM12 colon.
For the compound `COc1cc(N(CCCl)CCCl)ccc1C=Nc1ccccc1C(=O)O`, the growth was 101% in the assay on NCI-H23 lung; 94.7% in the assay on NCI-H226 lung; 95.7% in the assay on NCI-H322M lung; 110% in the assay with HOP-62 NSCLC; 81.1% with NCI-H460 lung; 110% in the assay with 786-0 renal. For the same compound, the growth is 104% in the assay on DU-145 prostate; 96.8% in the assay on MDA-MB-231 breast; 103% in the assay with SF-268 CNS; 97.2% in the assay on SNB-19 CNS; 96.4% with UACC-62 melanoma; 94.3% in the assay with SK-MEL-28 melanoma. For the same compound, the growth in the assay with SN12C renal is 99.2%; in the assay with UO-31 renal it was 78.5%; in the assay with OVCAR-5 ovarian, 108%; with OVCAR-3 ovarian it was 97.8%; with NCI/ADR-RES ovarian, 102%; in the assay on MDA-MB-435 melanoma, 102%. The growth is 93.7% in the assay with MCF7 breast and 71.1% in the assay with KM12 colon.
On to `C/C(=C\C(=O)O[C@H]1[C@@H]2[C@H](C)CC[C@H]2[C@]2(C)O[C@@]1(C1CCCCC1)C[C@H]2OC(=O)CO)c1ccccc1`, for which the growth was 50.8% in the assay on NCI-H23 lung; 41.1% in the assay on NCI-H226 lung; 84.5% with NCI-H322M lung; 55.1% in the assay on HOP-62 NSCLC; 13.7% with NCI-H460 lung; -16% (active) in the assay on 786-0 renal. In addition, the growth in the assay on DU-145 prostate was 66.1%; with MDA-MB-231 breast, 55.5%; with SF-268 CNS it was 26%; with SNB-19 CNS it was 64.4%; in the assay on UACC-62 melanoma, 63.2%; with SK-MEL-28 melanoma, 64.6%. Moreover, the growth with SN12C renal is 7.85% (active); with UO-31 renal, -47.2% (active); in the assay with OVCAR-5 ovarian it was 82.9%; with OVCAR-3 ovarian, 44.4%; in the assay on NCI/ADR-RES ovarian, 7.73% (active); with MDA-MB-435 melanoma it was 61.7%. The growth was 3.04% (active) in the assay on MCF7 breast and 38.2% with KM12 colon.
`Nc1ccc(N)c2c1Oc1ccccc1O2`: the growth in the assay with NCI-H23 lung is 85.7%; with NCI-H226 lung it was 84.5%; in the assay with NCI-H322M lung, 97.2%; in the assay on HOP-62 NSCLC it was 95.5%; in the assay on NCI-H460 lung it was 117%; in the assay with 786-0 renal, 93.2%. Further, the growth in the assay on DU-145 prostate was 94.3%; with MDA-MB-231 breast it was 78.5%; with SF-268 CNS it was 105%; with SNB-19 CNS, 104%; in the assay on UACC-62 melanoma, 98.6%; with SK-MEL-28 melanoma, 108%. The growth in the assay on SN12C renal was 86.1%; in the assay on UO-31 renal it was 134%; with OVCAR-5 ovarian, 89%; in the assay on OVCAR-3 ovarian it was 99%; with NCI/ADR-RES ovarian, 94.9%; with MDA-MB-435 melanoma, 109%. In addition, the growth was 98% with MCF7 breast and 97.3% in the assay on KM12 colon.
For the compound `CO[C@@H]1[C@H](OC(=O)NC(=O)CCl)CC[C@]2(CO2)[C@H]1[C@@]1(C)O[C@@H]1CC=C(C)C`, the growth in the assay with NCI-H23 lung was 64.1%; in the assay on NCI-H226 lung, 72.7%; in the assay on NCI-H322M lung it was 59.8%; in the assay on HOP-62 NSCLC it was 64.4%; in the assay on NCI-H460 lung, 23.5%; in the assay with 786-0 renal, 70.4%. Also, the growth in the assay on DU-145 prostate is 59.8%; in the assay with MDA-MB-231 breast, 79.9%; in the assay on SF-268 CNS, 71.5%; in the assay on SNB-19 CNS, 48.6%; in the assay with UACC-62 melanoma, 63.5%; in the assay with SN12C renal it was 72.3%. The growth with UO-31 renal is 52.6%; with OVCAR-5 ovarian, 72.3%; in the assay with OVCAR-3 ovarian it was 71.8%; in the assay on NCI/ADR-RES ovarian, 75.9%; in the assay on MDA-MB-435 melanoma, 62.6%; in the assay with MCF7 breast, 26.9%. Further, the growth in the assay on KM12 colon was 36.3%.
Turning to `Oc1ccc2c3c1O[C@H]1c4[nH]c5ccccc5c4C[C@@]4(O)C(C2)N(CC2CC2)CC[C@]314`, the growth in the assay with NCI-H23 lung is 90.9%; in the assay on NCI-H226 lung it was 94.4%; in the assay with NCI-H322M lung, 94.3%; in the assay with HOP-62 NSCLC, 95.9%; with NCI-H460 lung it was 107%; in the assay with 786-0 renal it was 95.2%. Moreover, the growth in the assay with DU-145 prostate is 96.6%; in the assay with MDA-MB-231 breast, 101%; in the assay on SF-268 CNS, 93.2%; in the assay on SNB-19 CNS, 106%; in the assay with UACC-62 melanoma, 102%; with SK-MEL-28 melanoma, 105%. Moreover, the growth in the assay with SN12C renal is 103%; in the assay on UO-31 renal, 69.9%; with OVCAR-5 ovarian it was 106%; in the assay on OVCAR-3 ovarian, 89.1%; with NCI/ADR-RES ovarian, 92.1%; with MDA-MB-435 melanoma, 100%. Moreover, the growth with MCF7 breast is 99.7%; in the assay on KM12 colon, 90.7%.
For `CC[C@H](C)[C@H](NC(=O)Nc1ccccc1)C(=O)N(C)[C@H](C[C@@H](OC(C)=O)c1nc(C(=O)N[C@@H](Cc2ccccc2)C[C@H](C)C(=O)OC)cs1)C(C)C`, the growth in the assay with NCI-H23 lung was 23.6%; with NCI-H226 lung it was 24.5%; in the assay on NCI-H322M lung, 48.4%; in the assay on HOP-62 NSCLC, 20.3%; in the assay on NCI-H460 lung, 1.7% (active); in the assay with 786-0 renal, 18.1%. Besides, the growth in the assay on DU-145 prostate is -3.41% (active); in the assay on MDA-MB-231 breast it was -4.27% (active); with SF-268 CNS it was 18.8%; with SNB-19 CNS, 45%; in the assay on UACC-62 melanoma, 15.1%; with SK-MEL-28 melanoma, 52.1%. For the same compound, the growth in the assay with SN12C renal was 46.6%; with UO-31 renal, 26.7%; with OVCAR-5 ovarian, 28.9%; in the assay on OVCAR-3 ovarian it was -40.4% (active); in the assay on NCI/ADR-RES ovarian, 59.1%; with MDA-MB-435 melanoma it was -36.7% (active). For the same compound, the figures for the growth with MCF7 breast and in the assay on KM12 colon were 12.4% and 4.31% (active), respectively.
Take `C=CC(O)CN1CC1CC` (centres undefined): the growth in the assay with NCI-H23 lung is 99%; in the assay with NCI-H226 lung, 105%; with NCI-H322M lung, 106%; in the assay with HOP-62 NSCLC, 101%; in the assay on NCI-H460 lung, 100%; with 786-0 renal, 107%. The growth in the assay on DU-145 prostate is 108%; in the assay with MDA-MB-231 breast it was 113%; in the assay with SF-268 CNS it was 106%; with SNB-19 CNS, 97.8%; with UACC-62 melanoma, 92.6%; in the assay with SK-MEL-28 melanoma, 105%. Besides, the growth was 99% with SN12C renal; 86.3% with UO-31 renal; 104% in the assay with OVCAR-5 ovarian; 111% with OVCAR-3 ovarian; 97.4% with NCI/ADR-RES ovarian; 99.1% in the assay with MDA-MB-435 melanoma. For the same compound, the growth was 94.2% in the assay on MCF7 breast and 106% in the assay with KM12 colon.
